Out of some 16,000 compounds screened, about 4,000 (25%) were called active. Not shown: some 26% with an inconclusive outcome. Not all results are given here. Unmarked numbers belong to inactive results. The call rests on the fitted dose curve; in most records, active means well fitted curve in the direction sought with a large enough effect; inconclusive means small, poorly fitted or top-dose-only effect, or effect the other way; inactive means no such curve, though single readings can be large or run the other way.
The compounds below were run against Cytochrome P450 2C9 (Homo sapiens) (UniProt P11712) (assay: Cytochrome panel assay with activity outcomes). Conditions: recombinant CYP, pro-luciferin dealkylation, luminescence, p450-cyp2c9; series mostly up to 57.1 µM; activity, negative = inhibition: at the top concentration.
Sequence of Cytochrome P450 2C9 (Homo sapiens) (P11712 whole entry, looked up): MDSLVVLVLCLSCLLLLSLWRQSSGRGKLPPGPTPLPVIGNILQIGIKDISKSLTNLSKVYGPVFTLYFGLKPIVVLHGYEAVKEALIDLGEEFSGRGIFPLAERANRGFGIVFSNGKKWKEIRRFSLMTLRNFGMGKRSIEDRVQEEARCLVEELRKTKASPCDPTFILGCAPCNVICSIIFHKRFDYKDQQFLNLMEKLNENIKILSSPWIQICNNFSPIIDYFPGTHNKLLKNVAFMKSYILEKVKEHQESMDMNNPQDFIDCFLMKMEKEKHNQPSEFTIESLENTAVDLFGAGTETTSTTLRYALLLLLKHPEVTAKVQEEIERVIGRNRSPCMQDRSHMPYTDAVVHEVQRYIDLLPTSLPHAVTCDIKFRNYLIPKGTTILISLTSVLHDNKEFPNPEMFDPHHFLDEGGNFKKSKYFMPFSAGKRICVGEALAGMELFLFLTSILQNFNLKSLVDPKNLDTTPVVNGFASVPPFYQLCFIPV
On the % scale 0 is the no-effect control and ±100 the full control effect.

Compound	AC50	activity, negative = inhibition
C[C@@](N)(C(=O)O)c1ccc(P(=O)(O)O)cc1		18.4%
N=C(N)SCCc1ccc(CCSC(=N)N)cc1		12.5%
O=C(c1cccc(F)c1)N1CCC2(CCCN(Cc3ccccc3)C2)CC1		12.2%
Cc1ncc([N+](=O)[O-])n1CC(C)O (configuration not stated)		10%
O=C1C2CCCN2c2ccc(S(=O)(=O)N3CCOCC3)cc2N1Cc1cccc(C(F)(F)F)c1 (configuration not stated)	5.01 µM (active)	
Cc1cc2[nH]c(=O)c3ccccc3n2n1		-17.6%
Cc1noc(C)c1-c1cc(Nc2ccccc2)ncn1		-12.1% [at 2.29 µM]
Cc1n[nH]c(=O)nc1NCc1ccccc1Cl		22.6%
COc1cccc(C(=O)Nc2ccc(NC(=O)c3ccco3)cn2)c1	14.1 µM (active)	
CCCCCCCC/C=C\CCCCCCCC(=O)NCc1ccc(O)c(OC)c1		-9.24%
Cc1cc(O)c(C(C)C)cc1N=Cc1ccccc1O	0.631 µM (active)	
COc1ccc(F)cc1S(=O)(=O)NC(Cc1ccccc1)C(N)=O (configuration not stated)		-18.3%
O=C(NCCc1c[nH]c2ccccc12)[C@H]1C[C@@H]1[C@H](NP(=O)(c1ccccc1)c1ccccc1)c1ccccc1	2 µM (active)	
C#C[C@]1(O)CC[C@@H]2[C@H]3CCC4=CCCC[C@@H]4[C@@H]3CC[C@@]21C	10 µM (active)	
C[C@@]12CC(=O)[C@@H]3[C@@H](CCC4=CC(=O)CC[C@]43C)[C@@H]1CC=C2CC(=O)O		4.34% [at 11.4 µM]
Cc1nc(-c2cccnc2)sc1C(N)=O		-10.5%
O=C(c1cccc(F)c1)N1CCC2(CCN(Cc3ccccc3)CC2)CC1		6.78%
CCCCN(CC)C(=O)Cc1ccccc1OC		-33.3%
CN(C)c1ccc(/C=N\NC(=O)c2cnc3ccccc3c2)cc1		-6.78% [at 11.4 µM]
O=C(c1ccncc1)N1CCC2(CCN(Cc3nccs3)CC2)CC1		2.77%
Cc1ccc(Sc2cc(Cl)nc(N)n2)cc1		-3.63%
CCn1c(/C=C2/C(=O)N(C)c3ccccc32)nc2ccccc2c1=O	10 µM (active)	
O=C(CNC(=O)c1ccco1)OC(C(=O)c1ccccc1)c1ccccc1 (configuration not stated)	25.1 µM (active)	
CCOc1nc(N=C(N)N)nc2c(C)cccc12		-3.81%

Compound	AC50	activity, negative = inhibition
COC(=O)[C@@]1(Cc2ccc(F)cc2)[C@H]2c3cc(C(=O)N4CCCC4)n(Cc4ccc(C)o4)c3C[C@H]2CN1C(=O)c1ccccc1	3.98 µM (active)	
O=c1c2ccccc2nc2n1CCc1c-2[nH]c2ccccc12		15.5%
O=c1cc(CO)oc(CN2CCCC2)c1O		-17%
c1ccc(CN2CCC3(CCCc4ccccc43)CC2)cc1		-8.57%
COc1ccc(C2/C(=C(/O)c3ccccc3)C(=O)C(=O)N2CC(C)O)c(OC)c1 (configuration not stated)		-19.1%
Clc1ccccc1-c1nc(N2CCNCC2)c2ccccc2n1		2.98% [at 2.29 µM]
CCCCCC(=O)N1CCCC(c2nc(-c3ccc(OC)cc3)no2)C1 (configuration not stated)	3.55 µM (active)	
N=C(N)SCCc1ccc(OCc2ccc([N+](=O)[O-])cc2)cc1		12.8%
CS(=O)(=O)Nc1cccc(-c2ccc3ncnc(NC4CCNCC4)c3c2)c1		-5.87% [at 2.29 µM]
Cc1ccc(CNC(=O)Cc2csc(Nc3nc(=S)[nH]c4ccccc34)n2)cc1	0.891 µM (active)	
CN(C)[C@H]1C(=O)C(C(=O)NCN2CCCC2)=C(O)[C@]2(O)C(=O)C3=C(O)c4c(O)cccc4[C@](C)(O)[C@H]3C[C@H]12		-10.5% [at 11.4 µM]
NCS(=O)(=O)O		-4.35% [at 11.4 µM]
Cc1cccc(NC(NC(=O)c2cccnc2)C(Cl)(Cl)Cl)c1 (configuration not stated)	2.24 µM (active)	
N#Cc1cccc(-c2nc3cnc(N4CCNCC4)nc3n(C3CC3)c2=O)c1	0.631 µM (active)	
COC(=O)C/C=C\[C@@H](C)[C@@H](/C=N\OC[C@@H](O)COCc1ccco1)OC		-26.7% [at 11.4 µM]
O=C(c1cnccn1)N1CCC[C@@]2(CCN(Cc3ccncc3)C2)C1	10 µM (active)	
O=C(c1csnn1)N1CCC2(CC1)CN(c1ccccn1)C2		29.9%
C#C[C@@]1(OC(C)=O)CC[C@@H]2[C@@H]3CCC4=C[C@@H](OC(C)=O)CC[C@H]4[C@H]3CC[C@]21C	15.8 µM (active)	
Oc1cc2c(cc1O)[C@H](c1ccccc1)CNCC2		-1.38%
COC(=O)[C@@]1(Cc2ccc(F)cc2)[C@H]2c3cc(C(=O)N4CCCC4)n(CCCNc4ncc(C(F)(F)F)cc4Cl)c3C[C@H]2CN1C(=O)c1ccccc1	3.16 µM (active)	
COc1ccc(C)cc1NC(=O)CCC(=O)Nc1nnc(C(F)(F)F)s1	1.26 µM (active)	
c1ccc2c(Nc3ccncc3)nc(-c3ccoc3)nc2c1		-11.6% [at 2.29 µM]
O=C(O)/C=C/C(=O)Nc1ccc(F)cc1F		-8.84%

Reference: PubChem BioAssay AID1851 (National Center for Advancing Translational Sciences (NCATS), 2009)
